The results in this text go back to PubChem BioAssay.

Test [1] is described as follows: compounds binding Alexa647 anti-His antibody – biochemical, small-molecule microarray, 635 nm fluorescence, artefact control for SMM control protein annotation, primary screen (AID 1128).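 Note: score merges feature fluorescence with signal-to-noise for each printed compound spot.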 Conditions: higher = more signal.
For test [2], the system named is Human papillomavirus type 1a E7 protein (residues 1-88). Nature of the test: HPV1a E7 small-molecule binders, primary screen, biochemical, small-molecule microarray, residues 1-88, 635 nm (AID 1129). Conditions: small-molecule microarray binding, fluorescence 635 nm; higher = more signal.
For test [3], the target named is Focal adhesion kinase 1 (Homo sapiens) (UniProt Q05397). Nature of the test: PTK2 protein binding on printed compound slides – biochemical, small-molecule microarray, 635/667 nm fluorescence, BSA, DTT, primary screen (AID 1130).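 Note: composite of spot emission at 667 nm and signal to noise over triplicate slides.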 The settings on record: 635 nm fluorescence, higher = more signal.
Test [4] deals with Fibrinogen (Alexa647-labelled). Nature of the test: Alexa647-fibrinogen binding to printed small molecules – biochemical, small-molecule microarray, 635/667 nm fluorescence, artefact control for SMM control-protein annotation, profiling panel (AID 1131).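 Note: z-score merges 667 nm fluorescence with per-spot signal-to-noise over triplicate slides.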 The settings on record: fibrinogen-A647 binding fluorescence, higher = more signal.
Test [5] deals with Follistatin (Homo sapiens) (UniProt P19883). The experiment in a line: FST protein binding to printed compounds – biochemical, small-molecule microarray, 635/667 nm fluorescence, primary screen (AID 1132). The settings on record: 635 nm fluorescence, higher = more signal.
Test [6] has as its target Fibroblast growth factor 2 (Homo sapiens) (UniProt P09038). The experiment in a line: basic fibroblast growth factor binding to printed compounds – biochemical, small-molecule microarray, 635/667 nm fluorescence, primary screen (AID 1133). Conditions: FGF2, fluorescence 635/667, higher = more signal.
The nature of test [7]: JC-1 mitochondrial potential readout, lung cancer cells – cell-based, A549, JC-1 fluorescence, basal, 24 h, 100 nL, profiling panel (AID 1138).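 Note: A549 lung adenocarcinoma cells under basal conditions with no added stimulus; test concentration not given here.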 The settings on record: higher = more signal.
For a further test, the system named is Lefty1. The experiment in a line: Lefty1 protein binding to printed compounds – biochemical, small-molecule microarray, 635/667 nm fluorescence, primary screen (AID 1139). The settings on record: fluorescence 635/667, higher = more signal.
Test [8] relates to wheat germ agglutinin (Triticum aestivum), Alexa647-labelled. Nature of the test: Alexa647-WGA lectin binding to printed small molecules – biochemical, small-molecule microarray, 635/667 nm fluorescence, artefact control for SMM control-protein annotation, profiling panel (AID 1140).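 Note: score merges 667 nm feature emission with signal to noise over triplicate slides.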 The settings on record: WGA-A647 binding, 635 nm fluorescence, higher = more signal.
Test [9] concerns the target Luciferin 4-monooxygenase (Photinus pyralis) (UniProt P08659). The experiment in a line: inhibition of purified Photinus pyralis luciferase – biochemical, luminescence, purified enzyme, 2006 set, primary screen (AID 1141).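 Note: cell-free assay with purified firefly luciferase at 100 ng per well in PBS; test concentration not given here.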 The settings on record: purified firefly luciferase, SteadyGlo luminescence, 30 min; higher = more signal, called active from +8 up or from −8 down.

Activity calls are given as the source filed them.

Fibroblast growth factor 2 (Homo sapiens), sequence (P09038 whole entry, looked up): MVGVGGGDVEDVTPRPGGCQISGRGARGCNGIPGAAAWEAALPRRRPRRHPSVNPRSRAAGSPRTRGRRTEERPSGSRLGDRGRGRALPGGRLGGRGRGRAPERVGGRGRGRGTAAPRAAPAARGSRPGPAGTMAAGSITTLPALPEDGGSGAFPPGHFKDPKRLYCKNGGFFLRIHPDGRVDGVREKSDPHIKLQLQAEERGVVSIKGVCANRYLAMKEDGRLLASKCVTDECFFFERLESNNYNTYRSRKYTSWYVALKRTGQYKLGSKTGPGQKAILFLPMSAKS
Follistatin (Homo sapiens), sequence (P19883 whole entry, looked up): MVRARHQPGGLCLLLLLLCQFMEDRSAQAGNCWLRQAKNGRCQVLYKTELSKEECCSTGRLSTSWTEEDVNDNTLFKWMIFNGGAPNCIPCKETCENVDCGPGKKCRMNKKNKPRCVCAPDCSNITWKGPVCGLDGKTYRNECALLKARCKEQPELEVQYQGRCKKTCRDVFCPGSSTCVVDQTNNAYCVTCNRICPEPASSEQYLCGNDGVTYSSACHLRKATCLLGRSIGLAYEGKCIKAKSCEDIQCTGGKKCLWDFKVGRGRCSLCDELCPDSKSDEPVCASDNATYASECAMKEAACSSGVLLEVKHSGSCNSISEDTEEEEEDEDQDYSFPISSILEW
Focal adhesion kinase 1 (Homo sapiens), sequence (Q05397 whole entry, looked up): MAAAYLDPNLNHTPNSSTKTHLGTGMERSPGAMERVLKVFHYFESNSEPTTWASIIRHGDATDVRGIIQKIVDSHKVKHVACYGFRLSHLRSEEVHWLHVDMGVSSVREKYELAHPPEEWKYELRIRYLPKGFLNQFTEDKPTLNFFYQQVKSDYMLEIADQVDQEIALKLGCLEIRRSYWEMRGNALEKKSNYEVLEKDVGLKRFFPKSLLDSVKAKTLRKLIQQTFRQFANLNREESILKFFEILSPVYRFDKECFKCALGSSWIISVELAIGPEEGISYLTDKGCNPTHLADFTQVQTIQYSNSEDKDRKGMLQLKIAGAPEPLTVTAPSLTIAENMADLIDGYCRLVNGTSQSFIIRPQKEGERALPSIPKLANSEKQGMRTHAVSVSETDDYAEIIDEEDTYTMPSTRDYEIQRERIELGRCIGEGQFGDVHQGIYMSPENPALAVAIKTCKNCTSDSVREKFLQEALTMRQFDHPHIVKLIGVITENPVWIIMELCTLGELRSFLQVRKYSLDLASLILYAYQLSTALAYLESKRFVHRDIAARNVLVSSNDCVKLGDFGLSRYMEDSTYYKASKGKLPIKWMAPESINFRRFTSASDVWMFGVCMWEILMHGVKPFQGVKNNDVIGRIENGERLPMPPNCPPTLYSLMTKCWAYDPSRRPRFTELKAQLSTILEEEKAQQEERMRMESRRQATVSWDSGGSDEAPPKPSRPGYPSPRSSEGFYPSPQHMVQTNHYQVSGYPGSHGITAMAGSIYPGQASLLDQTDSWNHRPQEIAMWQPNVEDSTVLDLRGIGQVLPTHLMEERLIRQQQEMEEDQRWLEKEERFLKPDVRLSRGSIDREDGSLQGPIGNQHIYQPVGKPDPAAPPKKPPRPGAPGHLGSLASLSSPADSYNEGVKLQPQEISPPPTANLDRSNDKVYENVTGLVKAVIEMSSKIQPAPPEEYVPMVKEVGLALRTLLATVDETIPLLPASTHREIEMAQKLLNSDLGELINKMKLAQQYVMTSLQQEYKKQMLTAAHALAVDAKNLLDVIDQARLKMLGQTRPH
Luciferin 4-monooxygenase (Photinus pyralis), sequence (P08659 whole entry, looked up): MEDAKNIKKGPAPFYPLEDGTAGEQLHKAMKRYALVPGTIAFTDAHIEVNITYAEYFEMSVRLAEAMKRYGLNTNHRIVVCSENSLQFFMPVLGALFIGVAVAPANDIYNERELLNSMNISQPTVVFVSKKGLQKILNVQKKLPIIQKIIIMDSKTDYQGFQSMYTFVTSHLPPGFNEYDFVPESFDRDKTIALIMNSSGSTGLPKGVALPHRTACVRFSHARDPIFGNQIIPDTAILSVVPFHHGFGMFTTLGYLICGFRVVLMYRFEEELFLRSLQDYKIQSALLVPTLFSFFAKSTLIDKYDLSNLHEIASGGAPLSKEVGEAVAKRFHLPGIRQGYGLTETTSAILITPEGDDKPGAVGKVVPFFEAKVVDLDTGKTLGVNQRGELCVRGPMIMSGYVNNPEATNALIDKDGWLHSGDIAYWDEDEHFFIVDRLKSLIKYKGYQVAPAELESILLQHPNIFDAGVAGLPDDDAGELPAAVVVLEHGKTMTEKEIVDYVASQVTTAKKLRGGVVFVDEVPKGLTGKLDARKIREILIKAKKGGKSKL

On to `COc1ccc([Si](C)(C)[C@@H]2[C@@H](CCO)O[C@]3(C(=O)N(Cc4cccc(N5CCOC5=O)c4)c4ccccc43)[C@H]2C)cc1`, for which the composite z-score was 0.0657 in test [1]; 0.981 in test [2]; -0.0325 in test [3]; 0.9 in test [4]; 1 in test [5]; 0.568 in [6]. Moreover, the composite z-score with Lefty1 came out at 0.26; in test [8], 1.08. Moreover, the z-score was -0.393 in test [7] and -0.335 (inactive) in test [9].
`CC(C)(C)OC(=O)CC[C@]1(C(N)=O)N=C(c2ccc(OCCCO)cc2)O[C@H]1c1ccccc1`: the composite z-score was 2.07 in test [1]; 1.2 in test [2]; 0.35 in test [3]; 0.407 in test [4]; 0.839 in [5]; 0.29 in [6]. Besides, the composite z-score in the test with Lefty1 was -0.388; in [8], 1.48. In addition, the z-score was 1.04 in test [7] and -0.47 (inactive) in test [9].
`COC(=O)[C@@]1(Cc2ccc(OC)cc2)[C@H]2c3cc(C(=O)N(C)C)n(Cc4ccc(C(F)(F)F)nc4)c3C[C@H]2CN1C(=O)c1ccccc1`: the composite z-score is 0.598 in test [1]; 0.846 in [2]; 1.2 in [3]; 0.843 in test [4]; -0.0313 in test [5]; -0.49 in [6]. Besides, the composite z-score in the test with Lefty1 was -0.501; in test [8], 0.833. In addition, the z-score in test [7] was 0.549; in test [9], 0.678 (inactive).
Take `COc1cc2c(cc1O)C(c1cccs1)N(Cc1cccc(OC(F)(F)F)c1)CC2` (stereo not given): the composite z-score in [1] is 2.17; in [2], 0.733; in [3], 0.758; in test [4], 0.173; in test [5], 0.457; in test [6], 0.252. Also, the figures for the composite z-score (in the test with Lefty1; in test [8]) were -0.196 and 0.84, respectively. Moreover, the z-score is -0.0263 in [7] and -0.619 (inactive) in [9].
With `CN1C(=O)C2C=CC(C(O)C=Cc3ccc([N+](=O)[O-])cc3)N(Nc3ccccc3)C2C1=O` (stereo not given), the composite z-score in [1] came to 1.26; in test [2] it was 1.24; in test [3] it was 0.198; in [4], 1.01; in test [5] it was 1.1; in test [6], 0.028. Also, the composite z-score with Lefty1 was 0.637; in [8], 0.289. In addition, the z-score was 0.509 in test [7] and -1.02 (inactive) in test [9].
Consider `O=C(O)[C@@]1(CCS(=O)(=O)c2ccccc2)N=C(c2ccc(OCCCO)cc2)O[C@H]1c1ccccc1`, for which the composite z-score in test [1] is 2.65; in test [2] it was 0.23; in test [3], 0.264; in test [4], 0.993; in test [5], 0.265; in test [6], -0.761. Further, the composite z-score in the test with Lefty1 was -0.387; in [8], 0.763. Further, the z-score was 0.175 in test [7] and -1.56 (inactive) in [9].
Regarding `CC1CC/C=C\[C@H]2OC34C=CCN(Cn5nnc6ccccc65)C(=O)[C@H]3N(CCCCCO)C(=O)[C@@H]4C2C(=O)O1` (stereo not given in full), the composite z-score in [1] is 0.429; in test [2], -1.48; in test [3], -0.281; in test [4] it was -2.26; in test [5] it was -1.16; in test [6] it was -1.69. Further, the composite z-score in the test with Lefty1 is -0.425; in test [8], 1.24. For the same molecule, the z-score in test [7] is 0.114; in [9], 0.932 (inactive).
As for `O=C1OCCC=C[C@H]2OC34C=CCN(Cn5nnc6ccccc65)C(=O)[C@H]3N(CCO)C(=O)[C@@H]4C12` (stereo not given in full), the composite z-score in test [1] was -0.459; in [2], -0.566; in test [3], -0.225; in test [4], -0.934; in test [5] it was -0.851; in test [6], -1.3. For the same molecule, the composite z-score is -1.31 in the test with Lefty1 and 0.522 in test [8]. Moreover, the z-score was -0.758 in test [7] and 0.612 (inactive) in [9].
For `C=CC[C@@]1(C(=O)N2CCCCC2)N=C(c2ccc(OCCCO)cc2)O[C@@H]1c1ccccc1CN=[N+]=[N-]`, the composite z-score amounted to 2.75 in [1]; 1.27 in test [2]; 0.398 in [3]; 1.02 in [4]; 1.37 in test [5]; 0.288 in [6]. Moreover, the figures for the composite z-score (in the test with Lefty1; in test [8]) were 0.484 and 0.768, respectively. Moreover, the figures for the z-score in [7] and in [9] were -0.0114 and -1.37 (inactive), respectively.
For `NC(=O)NCC#Cc1ccc2c(c1)[C@]1(C(=O)N2)[C@H](C(=O)O)[C@H]2C(=O)O[C@H](c3ccccc3)[C@H](c3ccccc3)N2[C@@H]1c1ccc(O)cc1`, the composite z-score amounted to 0.0795 in [1]; 0.0885 in test [2]; 0.06 in test [3]; 0.972 in [4]; 1.31 in test [5]; 0.153 in test [6]. Further, the composite z-score worked out at 0.654 in the test on Lefty1 and 0.642 in test [8]. The z-score in test [7] is -1.01; in test [9], -1.5 (inactive).
